Test results from PubChem BioAssay AID686964 (The Scripps Research Institute Molecular Screening Center, 2013).
The whole screen tested about 370,000 compounds, of which about 1,100 (0.3%) were called active. This is one part of a sample in which actives are shown more often than they occur. Unmarked numbers belong to inactive results. Cut-off read from the data, not from the text of the source: active = inhibition above about 13%; inactive = the rest.

Each compound was assayed against Methyl-CpG-binding domain protein 2 (Homo sapiens) (UniProt Q9UBB5) (assay: inhibitors of MBD2 binding to methylated DNA, primary screen, biochemical, TR-FRET, DNA-binding domain, human (AID 686964)). Details: MBD2 binding to methylated oligonucleotide, at 4.4 µM, stronger effect = higher value.
Sequence of Methyl-CpG-binding domain protein 2 (Homo sapiens) (Q9UBB5 whole entry, looked up, the tested form may be a part): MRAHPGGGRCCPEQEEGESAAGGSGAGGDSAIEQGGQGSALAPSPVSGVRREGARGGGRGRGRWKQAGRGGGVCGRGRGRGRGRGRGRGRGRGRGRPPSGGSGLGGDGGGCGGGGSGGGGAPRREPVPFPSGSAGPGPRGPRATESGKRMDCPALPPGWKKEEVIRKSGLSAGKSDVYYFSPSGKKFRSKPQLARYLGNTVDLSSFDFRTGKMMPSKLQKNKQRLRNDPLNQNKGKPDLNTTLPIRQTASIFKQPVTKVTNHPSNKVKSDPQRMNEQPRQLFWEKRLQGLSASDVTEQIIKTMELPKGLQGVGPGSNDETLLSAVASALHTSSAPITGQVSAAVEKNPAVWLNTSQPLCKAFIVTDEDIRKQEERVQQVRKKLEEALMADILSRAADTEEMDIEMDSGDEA
For O=C(CSc1nncn1-c1cccnc1)N1CCOCC1, the inhibition was 2.16%.
Work on CC(CCN1CCC(C(O)(c2ccccc2)c2ccccc2)CC1)Oc1ccc([N+](=O)[O-])cc1Cl (centres undefined) yielded an inhibition of 1.05%.
With COc1ccc(-n2c(C)cc(C(=O)CSc3nnc(-c4cccs4)o3)c2C)cc1 the inhibition was 15.1% (active).
With O=S1(=O)c2ccc(Br)cc2OC[C@H](Cc2ccccc2)N1Cc1cn(Cc2ccccc2)nn1 the inhibition was 9.67%.
COc1ccc(COC[C@H](CC(C)C)N2CCN(C(=O)c3cccc(C(F)(F)F)c3)CCC2=O)cc1 was tested, and the inhibition was 13.4% (active).
Compound CCN(Cc1ccncc1)C(=O)c1cccc(S(=O)(=O)N2CCOCC2)c1 has an inhibition of 0.65%.
Work on Cc1ccccc1NC(=O)c1ccc(COc2ccc3c(C)cc(=O)oc3c2)cc1 yielded an inhibition of 5.18%.
CCOC(=O)c1c(NC(=O)CCCN2CCOCC2)sc2c1CC(C)(C)OC2 showed an inhibition of 0.1%.
For COc1ccc(C2Nc3ccccc3C(=O)N2Cc2cccs2)cc1COc1c(C)cccc1C (centres undefined), the inhibition was -1.94%.
Compound CC(=O)N1C[C@@H](CO)[C@@H](N(C)C(=O)C(C)(C)C)C[C@H]1c1ccccc1Br has an inhibition of 2.89%.
In the case of CN[C@H]1C[C@H]2c3cc(N4CCOCC4)ccc3CCN2C[C@H]1[C@H](C)O, the inhibition is reported as -5.62%.
In the case of CCOC(=O)CCP(=O)(O)C(O)(c1ccccc1)c1ccccc1, the inhibition is reported as 28.3% (active).
CCN(C(=O)[C@@H](C1CC1)[C@@H](O)c1ccc2ccccc2c1)c1ccccc1 gave an inhibition of 3.52%.
O=C1CC(c2ccc3c(c2)OCO3)N=C2N(CC3CC3)C/C(=C/c3ccccc3)N12 (centres undefined) gave an inhibition of -1.23%.
Work on COC(=O)CN1C(=O)N/C(=C/c2ccc(OC)c(C)c2OC)C1=O yielded an inhibition of -3.97%.
O=C1CCC2(CCC(c3ccc(Cl)cc3)CC2)N1CCO (centres undefined) showed an inhibition of -0.8%.
O=C(c1ccc(C(F)(F)F)cc1)N1CCC(=O)N([C@H](COCc2ccccc2)Cc2ccccc2)CC1 gave an inhibition of 3%.
Work on Cc1cccc(CN2CCN(C3CN(Cc4cn(Cc5ccccc5F)nn4)S(=O)(=O)C3)CC2)c1 (centres undefined) yielded an inhibition of 5.03%.
CCc1ccccc1NC(=O)CSc1nnc(-c2cccs2)o1 was tested, and the inhibition was 2.5%.
O=C(c1ccncc1)N1CC[C@H]2[C@H](CCCN2Cc2ccc(F)cc2)C1 was tested, and the inhibition was -6.65%.
Work on C[C@@H]1ON(C)[C@H]2C[C@H]3c4cc(N5CCOCC5)ccc4CCN3C[C@@H]12 yielded an inhibition of -5.34%.
With Cc1nc(CNc2ncnc3ccc(-c4ccc5c(c4)OCO5)cc23)cs1 the inhibition was -2.98%.
Cc1ccccc1C(=O)N[C@H](C(=O)N1CCC[C@H]1C(=O)NCc1ccccc1)C(C)C was tested, and the inhibition was -4.41%.
In the case of CCOC(=O)CNC(=O)/C=C/c1c(Cl)cccc1Cl, the inhibition is reported as -5.98%.
For Cc1ccc(-c2ccnc3nc(Sc4ncc(C(F)(F)F)cc4Cl)nn23)cc1, the inhibition was 14.8% (active).
In the case of CC(C)CC(COCc1ccc(Cl)cc1)N1CCN(C(=O)c2ccc(C(F)(F)F)cc2)CCC1=O (centres undefined), the inhibition is reported as 4.33%.
Compound COC(=O)[C@]12C[C@H](CC(=O)NCc3ccc(OC)c(OC)c3)C(=O)N(Cc3ccccc3)C1=C[C@H](C(C)C)O[C@@H]2C1CC1 has an inhibition of -2.93%.
For CCn1c2ccccc2c2cc(NC(=O)CSc3nnc(-c4ccccc4)n3-c3ccc(C)cc3)ccc21, the inhibition was 1.63%.
CCCCC(=O)N[C@@H]1CC[C@@]23CCCN2C(=O)CCC[C@H]3[C@H]1C showed an inhibition of -0.72%.
For Cc1cc(NCCc2c[nH]c3ccccc23)ccc1Oc1cccnc1, the inhibition was -2.55%.
CCCCOCCCNC(=O)C[C@H]1C[C@@]2(C(=O)OC)C(=C[C@H](C(C)(C)C)O[C@@H]2C)N(CCc2ccc(OC)c(OC)c2)C1=O gave an inhibition of 2.62%.
For Cc1ccccc1NC(=O)CN1C(=O)N/C(=C\c2cccn2-c2cccc(C(=O)O)c2)C1=O, the inhibition was 20.6% (active).
Work on CCOC(=O)NC(C(F)(F)F)(C(F)(F)F)P(=O)(c1ccccc1)c1ccccc1 yielded an inhibition of -1.87%.
O=C(OC12CCCN(C1)/C(=C/c1cccnc1)C2)C1CCCC1 (centres undefined) was tested, and the inhibition was -0.45%.
Work on CCCc1nnc(SCC(=O)N2C(C)CCCC2C)n1CC (centres undefined) yielded an inhibition of 3.6%.
For CCOc1nc(OCC)nc(-n2cc(-c3ccccc3)nn2)n1, the inhibition was -0.3%.
For CCOc1ccc(N(CC(=O)NCCOc2ccccc2OC)S(=O)(=O)c2ccccc2)cc1, the inhibition was 15.1% (active).
In the case of CCOc1cc(NC(=O)c2ccccc2C(=O)O)c(OCC)cc1NC(=O)c1ccccc1F, the inhibition is reported as 0.6%.
In the case of COC(=O)[C@]12C[C@H](CC(=O)NCCC(C)C)C(=O)N(CCc3ccc(OC)c(OC)c3)C1=C[C@H](C(C)(C)C)O[C@@H]2C, the inhibition is reported as 19.2% (active).
Compound Cc1cc(C)c2nc(-c3cccnc3)cc(C(=O)Nc3ccc(S(=O)(=O)Nc4onc(C)c4C)cc3)c2c1 has an inhibition of -1.74%.
C=CCN(Cc1ccc2c(c1)OCO2)C(C#CC1CC1)C(C)(C)C (centres undefined) gave an inhibition of 3.04%.
For CCOC(=O)C(=O)N(Cc1ccccc1)c1ccccc1C(=O)Nc1cc(OC)ccc1OC, the inhibition was 1%.
With Cc1ccc(Cc2cnc(N)s2)o1 the inhibition was 19.8% (active).
COC(=O)[C@]1(C#N)CC(=O)N(CC2CCCCC2)[C@@H]1c1ccccc1 gave an inhibition of -3.31%.
Work on CSc1ncccc1C(=O)N1CCCC(Nc2ccc(F)c(F)c2)C1 (centres undefined) yielded an inhibition of 2.81%.
Work on COc1ccccc1C(=O)Nn1cnnc1 yielded an inhibition of 3.63%.
CCc1noc(C)c1C(=O)N1CCN(S(=O)(=O)c2cccc(C(F)(F)F)c2)CC1 showed an inhibition of -5.25%.
With Cc1ccc(S(=O)(=O)NCCSC(C)(C)C)cc1 the inhibition was 0.35%.
With Cc1cc(C)c2nc3nc(C)cc(C)c3c(N)c2c1 the inhibition was 19.4% (active).
Work on CCCCNC(=O)C[C@H]1C(=O)N(Cc2ccc(OC)cc2)C2=CCCC[C@@]21C(=O)OCC yielded an inhibition of -1.99%.
O=C1/C(=C\c2ccc([N+](=O)[O-])cc2)CS(=O)(=O)C/C1=C/c1ccc([N+](=O)[O-])cc1 showed an inhibition of -5.61%.
In the case of O=C1C(=O)N(Cc2ccc(-c3ccsc3)cc2)c2ccc(OC(F)(F)F)cc21, the inhibition is reported as -3.46%.
Work on COC(=O)[C@]12C[C@H](CC(=O)NCc3ccccc3)C(=O)N(CCc3ccc(OC)c(OC)c3)C1=C[C@H](C(C)(C)C)O[C@@H]2C yielded an inhibition of 1.88%.
Work on CCCCCCCCN1C(=O)[C@@H](CC(=O)N2CCN(C(=O)OCC)CC2)C[C@@]2(C(=O)OC)C1=C[C@H](C1CCCC1)O[C@@H]2C yielded an inhibition of -0.47%.
In the case of COc1ccc2c(c1)c(=Cc1ccc(N(C)C)cc1)c1cc(-c3ccccc3)[n+](C)n12, the inhibition is reported as 29.6% (active).
CCC(=O)c1c(CC)c2n3c1=CC[C@H]3CC(Br)C=2 (some centres undefined) gave an inhibition of 1.67%.
Compound Cc1cc(C)c(S(=O)(=O)NCC2CCC(C(=O)NCc3ccc4c(c3)OCO4)CC2)c(C)c1 (centres undefined) has an inhibition of 1.75%.
Compound CC(C)CC(CC(C)C)=NNC(=O)c1ccc(CSc2nncn2C)cc1 has an inhibition of -5.89%.
For COC(=O)c1ccc(CSc2nncn2N)cc1, the inhibition was 48.3% (active).
With Cc1cc(C)nc(NC(=S)N2CCN(c3ccc(C(F)(F)F)cn3)CC2)c1 the inhibition was -0.18%.
CCOc1cc(N2CCOCC2)c(OCC)cc1NC(=O)c1cc(C)nc2ccccc12 was tested, and the inhibition was 13.2% (active).
Compound O=S(=O)(c1ccccc1)N1CCC(c2ccccc2)CC1 has an inhibition of 0.43%.
Work on CCCn1c(SCC(=O)Nc2c(C)cccc2C)nnc1C(C)C yielded an inhibition of 6.66%.
O=C(CNC(=O)c1ccccc1)OC(C(=O)Nc1cc([N+](=O)[O-])ccc1F)c1ccccc1 (centres undefined) showed an inhibition of 0.02%.
Compound COc1ccc2c(CC(=O)NNC(=O)c3ccccc3F)coc2c1 has an inhibition of -1.98%.
For COC(=O)c1cccc(NC(=O)c2cccc(N3C(=O)CCC3=O)c2)c1, the inhibition was 13.4% (active).
c1ccc2cc3c(NCCN4CCOCC4)ccnc3cc2c1 was tested, and the inhibition was 15.3% (active).
CCCCCN1CCCCC(NC(=O)C(C)CCC)C1=O (centres undefined) gave an inhibition of 0.39%.
Work on O=C(NCc1ccc(Cl)cc1)C1CCCN(c2nc3ccccc3o2)C1 (centres undefined) yielded an inhibition of -3.29%.
Cc1cccc(N2CCN(Cc3c(C)n(C)n(-c4ccccc4)c3=O)CC2)c1C gave an inhibition of 1.05%.
COC(=O)C[C@@H]1CC[C@@H]2[C@@H](COc3ccc(NC(=O)Nc4ccc(F)c(F)c4)cc3C(=O)N2C)O1 was tested, and the inhibition was -6.09%.
Work on CCC(=O)Nc1ccc2c(c1)C(=O)N(C)[C@@H]1CC[C@@H](CC(=O)NCCc3ccccc3)O[C@H]1CO2 yielded an inhibition of -1.77%.
c1nc(COc2nsnc2N2CCOCC2)cs1 showed an inhibition of -0.47%.
For CC(C)CSc1nnc(-c2cccnc2)n1Cc1ccccc1, the inhibition was -2.93%.
With CCOc1ccc(S(=O)(=O)N2CCC(c3ccccc3)CC2)cc1C(=O)O the inhibition was 22.6% (active).
CCc1c(-c2ccc(F)cc2)ncn1Cc1cccc(-c2ccccc2)c1 gave an inhibition of 1.61%.
With CCn1cc(C(=O)N2CC(C)CC(C)C2)c(=O)c2cc(S(=O)(=O)N3CCCC3)ccc21 (centres undefined) the inhibition was -7.45%.
With CCOC(=O)C1CCCN(C(=O)c2ccc(N(C)C)cc2)CC1 (centres undefined) the inhibition was 7.99%.
CCn1c(SCC(=O)Nc2ccc(Br)cc2)nc2sc3c(c2c1=O)CCN(C)C3 showed an inhibition of 0.05%.
For Cc1c(CC(=O)N2CCN(C(=O)C3COc4ccccc4O3)CC2)c(=O)oc2c(O)c(O)ccc12 (centres undefined), the inhibition was 13.6% (active).
For N#Cc1ccccc1OC[C@@H](O)CN1CCC(C(O)(c2ccccc2)c2ccccc2)CC1, the inhibition was 0.72%.
Work on COC(=O)c1cccc(C(=O)N2CCCC(Nc3ccc4c(c3)OCCO4)C2)c1 (centres undefined) yielded an inhibition of 4.97%.
Compound C=CCN1C(=O)[C@@H](CC(=O)N2CCN(C(=O)OCC)CC2)[C@]2(C(=O)OCC)CCCCC/C=C/12 has an inhibition of 4.9%.
Work on COc1ccc(S(=O)(=O)N2CCOCC2)cc1NC(=O)c1ccc(OCC(C)C)c(OC)c1 yielded an inhibition of 0.42%.
COc1ccc(CCNC(=O)CN(c2ccccc2)S(=O)(=O)c2ccccc2)cc1 showed an inhibition of 2%.
CCOC(=O)C1C(=O)OC2(CCCC2)C1C(=O)OCC (centres undefined) was tested, and the inhibition was 19.3% (active).
For COCCNC(=O)Nc1ccc2nc(-c3ccco3)c(-c3ccco3)nc2c1, the inhibition was 53.7% (active).
Compound CC(=O)c1ccc(OCC(=O)N(C)C2CCS(=O)(=O)C2)cc1 (centres undefined) has an inhibition of 1.21%.
For C=CC1=C(C(=O)O)N2C(=O)[C@@H](NC(=O)/C(=N\OCC(=O)O)c3csc(N)n3)[C@H]2SC1, the inhibition was 52.4% (active).
COc1ccc(OCCCC(=O)Nc2cccc(S(=O)(=O)N3CCCCCC3)c2)cc1 showed an inhibition of -2.96%.
Work on CCN(CC)S(=O)(=O)c1cc(C(=O)Nc2ccccn2)ccc1C yielded an inhibition of 2.21%.
In the case of CCOC(=O)[C@]12CCCC=C1N(CCCOC)C(=O)[C@@H]2CC(=O)N1CCOCC1, the inhibition is reported as -0.28%.
For CN(C)CCNC(=O)Cc1ccc([N+](=O)[O-])cc1, the inhibition was -0.79%.
Work on CCCC(C(=O)OCCN(CC)CC)(c1ccccc1)c1ccccc1 yielded an inhibition of 0.72%.
